Compound activity deposited in PubChem by National Center for Advancing Translational Sciences (NCATS).
The list is not random: actives were taken first. Their share in the collection is about 5.3%.
HCV inhibitor = blocks hepatitis C virus; Potency, µM (top dose mostly 41.8 µM), for the others: at the highest dose activity change, negative = inhibition, hits mostly inhibitors; Huh7.5.1 HCVcc-Cre infection, luciferase reporter, 44 h; 340,000 tested, 3.4% active; AID 651820; active means well fitted inhibition curve with a large enough effect; inconclusive means small, poorly fitted or top-dose-only effect, or another doubt; inactive means no such curve, though single readings can be large or run the other way
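Luciferase read-out (15 sec integration) after a 15 min room-temperature substrate step quantifies HCVcc-Cre infection. Cells, 1,000 per well, had compound added 4 h post-plating, then virus at ~0.5 moi, and were cultured 44 h.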
FMDV inh = blocks foot and mouth disease virus; 410,000 tested, 1.2% active; Potency, µM (top dose mostly 57.9 µM), inactives show top-dose activity change, negative = inhibition, usual class: inhibitors; FMDV antiviral cell-based qHTS; calls by dose curve; tested in HEK293T cells; further: read-out not given here; nearly all actives have a fitted effect of over 45% in size
VACV mCherry inh = inhibitors of vaccinia virus infection (mCherry reporter signal); Vaccinia virus mCherry reporter infection, fluorescence; Potency, µM (doses to about 36.5 µM), inactives show at the highest dose activity change, negative = inhibition, actives largely listed as inhibitors; 310,000 tested, 0.63% active; calls by dose curve; tested in A549 cells; further: nearly all actives have a fitted effect of over 35% in size
VACV Venus inh = vaccinia inhibition (Venus reporter); Vaccinia virus Venus reporter expression, fluorescence; Potency, µM (series often up to 36.5 µM), without a hit: at the top dose activity change, negative = inhibition, actives largely listed as inhibitors; 330,000 tested, 0.46% active; calls by dose curve; tested in A549 cells; further: nearly all actives have a fitted effect of over 30% in size
Lassa entry inh = inhibitors of Lassa virus binding or cell entry; 300,000 tested, 1.2% active; Lassa virus pseudotype entry inhibition, cell reporter; AID 540256; Potency, µM (titrated, usually from 37.9 µM), for the others: top-dose activity change, negative = inhibition, usual class: inhibitors; calls by dose curve; tested in HEK293 cells; further: nearly all actives have a fitted effect of over 50% in size
MARV entry inh = blocks Marburg virus binding to or entry into cells; Marburg virus pseudotyped entry inhibition, cell reporter; Potency, µM (top dose mostly 37.8 µM), inactives show at the highest dose activity change, negative = inhibition, usual class: inhibitors; 300,000 tested, 1.8% active; calls by dose curve; tested in HEK293 cells
* marks the source's active call; other numbers are inactive results; i = inactive; ? = inconclusive; . = no result shown; [ ] = dose if it differs, or a comment. On the % scale 0 is the no-effect control and ±100 the full control effect; potency means the concentration at half of the fitted maximal effect.

SMILES	HCV inhibitor	FMDV inh	VACV mCherry inh	VACV Venus inh	Lassa entry inh	MARV entry inh
COc1ccc([C@]23Cc4c(ccc5ccccc45)[C@H](O2)C2=C(CCCC2=O)O3)cc1	.	.	.	.	.	-21%[14.2 µM]
CCCCc1c(-c2ccccc2OC)ncn1Cc1ccc(-c2ccccc2)cc1	.	28µM*	?	?	.	.
O=C(Nc1ccc(Nc2ccccc2)cc1)c1c(Cl)cccc1Cl	10µM*	16%	?	-10%	-18%[46.1 µM]	?
COc1cc(C)c(CN2CCc3nnc(C(C)NC(=O)c4cc(F)ccc4F)n3CC2)cc1C (configuration not stated)	.	-16%	-19%	-18%	.	.
COc1ccc2nc(C)cc(NCc3cccc(C(F)(F)F)c3)c2c1	10µM*	-17%	-26%	?	?	?
CCN(C[C@H]1N[C@@](CC)(C(=O)OC)[C@H]2C(=O)N(Cc3ccccc3)C(=O)[C@@H]12)C(=O)NC(C)C	6.3µM*	-13%	i	-10%	.	.
COC1=C(N)C(=O)c2nc(C)ccc2C1=O	?	10µM*	i	4%	-21%	?
O=S1(=O)CCC(NC(=S)SCCOc2ccccc2)C1 (configuration not stated)	?	14µM*	.	.	.	.
COc1cc2nc(CC(O)c3nc4cc(OC)c(OC)cc4[nH]3)[nH]c2cc1OC (configuration not stated)	.	.	-3%	-22%	.	.
Cc1ccc(OCC(=O)c2cc(C)n(Cc3cccs3)c2C)c([N+](=O)[O-])n1	?	18µM*	?	?	?	?
O=C1c2ccccc2C(O)N1c1ccc(Cl)cc1 (configuration not stated)	-3%	22%	4%	0%	.	0%
COc1ccccc1C(=O)N(Cc1cc2cc3c(cc2nc1N(C)C)OCO3)CC1CCCO1 (configuration not stated)	.	11%	-8%	-3%	.	.
NC(=O)c1ccc(NC(=O)COC(=O)c2c3c(nc4ccccc24)/C(=C\c2cccs2)CCC3)cc1	?	-26%	.	.	?	?
O=C(CN1Cc2ccccc2OC(c2ccsc2)C1)NCC1OCCc2ccccc21 (configuration not stated)	.	0%	0%	0%	.	.
CC(C)NC[C@H](O)COc1cccc2[nH]ccc12	?	-8%	-11%	-8%	13%	?
CN(C)CCN(C)Cc1ccccc1Sc1cccc2ccccc12	11µM*	?	13µM*	?	?	?
CN(C)CCCN(C(=O)c1ccc(Br)s1)c1nc2cc3c(cc2s1)OCO3	?	-23%	10µM*	13µM*	.	.
O=S1(=O)c2ccc(Br)cc2OC2CCCN1C2 (configuration not stated)	.	.	.	.	7%[46.1 µM]	.
C=CCn1c(CSc2ccccc2[N+](=O)[O-])n[nH]c1=S	7%	3%	-12%	-8%	9%	19%[46.1 µM]
CC1CCCN(Cc2c(O)ccc3c(=O)c(-c4ccc(Cl)cc4)c(C(F)(F)F)oc23)C1 (configuration not stated)	.	-18%	-1%	1%	23%[46.1 µM]	4%[46.1 µM]
CCN(CC)c1ccc(C(=O)OCc2cc(=O)oc3cc(O)ccc23)cc1	22µM*	?	?	-15%	15µM*	?
C/C(=N\NC(=O)c1ccccc1Cl)c1ccccn1	?	30%	?	?	.	.
Cc1ccccc1Cn1nc(C)c(NC(=O)c2sc3ccccc3c2Cl)c1C	32µM*	32µM*	-24%	?	-18%	?
Cc1cc(=O)n2nc(N3CCC(C(=O)Nc4ccc(Br)c(C)c4)CC3)sc2n1	.	-24%	37%	12%	19%[46.1 µM]	-18%[46.1 µM]
CN(CCO)C(=O)c1cn(C2CCN(Cc3ccc4ccccc4c3)CC2)nn1	.	-4%	-7%	0%	.	.
NC(=O)c1cccc(-c2cnc(N)c(C(=O)c3cccnc3)n2)c1	?	-17%	6.3µM*	?	.	.
Cc1ccc(C)c(N2CCN(C(=O)C3CCCN(S(=O)(=O)c4cccc5nsnc45)C3)CC2)c1 (configuration not stated)	.	?	?	-23%	?	?
O=C(NCC1CCCCC1)c1cc2ccccc2cc1O	13µM*	3%	?	-24%	?	?
COc1ccccc1-c1nc(SCC(=O)Nc2ccc(C)c(C)c2)n[nH]1	.	-39%	-2%	-3%	6%[46.1 µM]	?
O=C1NC[C@H](CC2CCCCC2)N(CCC23CC4CC(CC(C4)C2)C3)C1=O	.	-14%	-11%	-15%	.	.
